# Assay results taken from PubChem BioAssay (EPA / NIEHS).
# Records with an inconclusive call do not appear. Calls of active or inactive are those of the source. How the source made its calls: active means hit-call score of the fitted dose curve at least 0.9, where 1 is the maximum; inconclusive means response in the unintended direction; inactive means score below 0.9.
# Assays:
# [1] = target: Luciferin 4-monooxygenase (Photinus pyralis) (UniProt P08659); assay: CCTE_Simmons_QuantiLum_inhib_2: CCTE's Firefly Luciferase Inhibition Assay, Simmons Lab (AID 2283767);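 on AC50: potency for inhibitors that lower luciferase luminescence relative to DMSO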
# Luciferin 4-monooxygenase (Photinus pyralis), sequence (P08659 whole entry, looked up): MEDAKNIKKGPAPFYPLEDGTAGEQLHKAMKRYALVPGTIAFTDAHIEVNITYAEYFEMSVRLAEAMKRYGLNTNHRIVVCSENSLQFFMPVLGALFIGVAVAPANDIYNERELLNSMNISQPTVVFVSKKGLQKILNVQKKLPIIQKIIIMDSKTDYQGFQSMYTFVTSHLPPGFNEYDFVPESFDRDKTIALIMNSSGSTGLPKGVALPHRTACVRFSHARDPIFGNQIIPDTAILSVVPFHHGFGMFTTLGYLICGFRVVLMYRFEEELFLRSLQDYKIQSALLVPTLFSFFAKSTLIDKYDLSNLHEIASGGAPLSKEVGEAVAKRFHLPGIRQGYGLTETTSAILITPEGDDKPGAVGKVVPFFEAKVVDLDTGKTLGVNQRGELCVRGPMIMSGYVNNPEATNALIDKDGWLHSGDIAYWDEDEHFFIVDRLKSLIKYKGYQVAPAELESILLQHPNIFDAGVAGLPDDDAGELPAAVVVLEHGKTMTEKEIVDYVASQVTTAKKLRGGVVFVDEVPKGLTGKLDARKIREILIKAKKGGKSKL
# In short: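 Eight test concentrations, 5 nM up to 87.5 uM final, preincubated 30min at 37C in the dark with purified luciferase (0.5% DMSO final). Detection reagent (150uM D-luciferin, 147uM dATP, 75uM CoA, pH 7.8) injected per well before kinetic luminescence read; three replicates.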
# [2] = ACEA_AR_agonist_AUC_viability: ACEA Biosciences xCELLigence Real-Time Cell Analysis on Androgen Receptor Agonism for Viability (AID 2283775);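 on AC50: viability read 80 hours after compound addition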
# In short: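 22Rv1 cells; impedance growth kinetics; 8-pt 1:4 dilutions from 100 uM top final, ≤0.5% DMSO; n = 2; 80 h read; AUC viability, loss-of-signal vs DMSO.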
# [3] = ACEA_AR_antagonist_AUC_viability: ACEA Biosciences xCELLigence Real-Time Cell Analysis on Androgen Receptor Antagonism for Viability (AID 2283776);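 further: 22Rv1 human prostate cancer cells growing on impedance electrode plates; area under impedance growth curve at 80 h after dosing as viability; hits lower the growth signal relative to DMSO meaning cytotoxicity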
# In short: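 Impedance read-out (RT-CES): area under growth curve at 80 h post-dose, loss of signal scored vs DMSO baseline. 22Rv1 cells; 8-pt 1:4 series, top 100 uM final, ≤0.5% DMSO; biological duplicate.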
# [4] = test system: chicken Androgen Receptor (AR), gene 422165; assay: ATG_chAR_XSP1: Attagene TRANS-FACTORIAL Multi-Species (XSP1) HepG2 Assay for chicken Androgen Receptor (AR) (AID 2283768)
# In short: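 Reporter mRNA read by RT-PCR with fluorescent labelling and capillary electrophoresis 24 h after chemical dosing of transiently transfected HepG2 cells. Chicken AR-Gal4 chimera, partially stimulated with 3 nM 6-alpha-fluorotestosterone; activity fitted upward relative to DMSO.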
# [5] = test system: zebrafish Androgen Receptor (AR), gene 100005148; assay: ATG_zfAR_XSP1: Attagene TRANS-FACTORIAL Multi-Species (XSP1) HepG2 Assay for zebrafish Androgen Receptor (AR) (AID 2283771)
# In short: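 Gain-of-signal versus DMSO was measured as reporter transcripts quantified by RT-PCR, fluorescent labelling and capillary electrophoresis after 24 h chemical exposure. The cells were HepG2 expressing a chimeric zebrafish AR-GAL4, co-stimulated with 3 nM 6-alpha-fluorotestosterone.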
# [6] = target: zebrafish Estrogen Receptor (ESR1), esr1 (gene 259252) (UniProt P57717); assay: ATG_zfER1_XSP1: Attagene TRANS-FACTORIAL Multi-Species (XSP1) HepG2 Assay for zebrafish Estrogen Receptor (ESR1) (AID 2283772)
# zebrafish Estrogen Receptor (ESR1), esr1 (gene 259252), sequence (P57717 whole entry, looked up, the tested form may be a part): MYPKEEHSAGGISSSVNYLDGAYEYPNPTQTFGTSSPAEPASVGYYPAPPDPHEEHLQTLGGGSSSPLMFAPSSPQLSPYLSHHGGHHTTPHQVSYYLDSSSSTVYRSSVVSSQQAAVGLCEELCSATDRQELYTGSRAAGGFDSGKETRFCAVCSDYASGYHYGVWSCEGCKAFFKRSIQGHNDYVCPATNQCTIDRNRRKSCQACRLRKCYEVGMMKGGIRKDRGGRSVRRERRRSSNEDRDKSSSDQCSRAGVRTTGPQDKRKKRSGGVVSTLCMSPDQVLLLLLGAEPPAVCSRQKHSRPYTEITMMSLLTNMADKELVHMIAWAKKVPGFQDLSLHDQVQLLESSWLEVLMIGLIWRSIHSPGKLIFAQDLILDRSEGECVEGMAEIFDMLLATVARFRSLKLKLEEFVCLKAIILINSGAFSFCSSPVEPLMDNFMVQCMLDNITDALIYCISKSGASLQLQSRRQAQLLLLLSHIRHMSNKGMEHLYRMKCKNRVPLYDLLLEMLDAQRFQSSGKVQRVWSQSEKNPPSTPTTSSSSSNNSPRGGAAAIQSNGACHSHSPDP
# In short: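 HepG2 cells were transiently transfected with multiplexed GAL4-UAS reporter units driven by chimeric NR-GAL4 proteins, dosed for 24 h with 3 nM 6-alpha-fluorotestosterone present, and reporter mRNA quantified by RT-PCR and capillary electrophoresis versus DMSO.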
# [7] = test system: zebrafish Estrogen Receptor (ESR2B), gene 317733; assay: ATG_zfER2b_XSP1: Attagene TRANS-FACTORIAL Multi-Species (XSP1) HepG2 Assay for zebrafish Estrogen Receptor (ESR2B) (AID 2283773)
# In short: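 Medium contained 3 nM 6-alpha-fluorotestosterone. Reporter mRNA induction by exogenous zebrafish ER2b-Gal4 chimera was read 24 h post-dose in transiently transfected HepG2 cells, using RT-PCR, fluorescent labelling, HpaI digestion and capillary electrophoresis.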
# [8] = test system: frog Estrogen Receptor (ESR2), gene 100174814; assay: ATG_frER2_XSP1: Attagene TRANS-FACTORIAL Multi-Species (XSP1) HepG2 Assay for frog Estrogen Receptor (ESR2) (AID 2283774)
# In short: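 Reporter mRNA from a multiplexed TRANS system, measured by RT-PCR with fluorescent labelling and capillary electrophoresis, 24 hours after chemical exposure. Human HepG2 liver cells carried exogenous frog ER-Gal4 chimera; medium included 3 nM 6-alpha-fluorotestosterone; increases versus DMSO analysed.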
# [9] = test system: frog Estrogen Receptor (ESR1), gene 398734; assay: ATG_frER1_XSP1: Attagene TRANS-FACTORIAL Multi-Species (XSP1) HepG2 Assay for frog Estrogen Receptor (ESR1) (AID 2283777)
# In short: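 HepG2 cells transiently transfected with GAL4-UAS reporter units and frog ER–Gal4 chimera were dosed for 24 h with 3 nM 6-alpha-fluorotestosterone present. Reporter mRNA was measured by RT-PCR and capillary electrophoresis; gain of signal fitted versus DMSO.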
# [10] = test system: zebrafish Estrogen Receptor (ESR2A), gene 317734; assay: ATG_zfER2a_XSP1: Attagene TRANS-FACTORIAL Multi-Species (XSP1) HepG2 Assay for zebrafish Estrogen Receptor (ESR2A) (AID 2283778)
# In short: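 Reporter transcripts were quantified by RT-PCR, 6-FAM labelling, HpaI digestion and capillary electrophoresis after 24 h dosing. The cells were HepG2 transiently carrying a zebrafish ER2a–Gal4 construct plus multiplexed UAS reporters; medium contained 3 nM 6-alpha-fluorotestosterone.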
# [11] = test system: Thyroperoxidase (TPO), gene 445522; assay: CCTE_Simmons_GUA_TPO: CCTE's Guaiacol Assay for Thyroperoxidase (TPO) Inhibition, Simmons Lab (AID 2283750)
# In short: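 Porcine thyroid microsomes (25 ug) in 200mM potassium phosphate, preincubated 30 s at 37C with compound (8 concentrations, 5 nM–87.5 uM) and 35mM guaiacol; 1mM H2O2 starts reaction. Absorbance change at 450nm over first 80 s; loss of signal versus DMSO, three replicates.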
smiles,measurement,setting,value
Cc1ccc(N=C=O)cc1N=C=O,AC50,[1],22.6 µM (active)
same,AC50,[2],25.1 µM (active)
same,AC50,[3],24 µM (active)
CCCCCOC(=O)c1ccccc1C(=O)OCCCCC,outcome,[4],inactive
same,outcome,[5],inactive
same,outcome,[6],inactive
same,AC50,[7],40.7 µM (active)
same,AC50,[8],27.3 µM (active)
same,AC50,[2],30 µM (active)
same,AC50,[3],67.9 µM (active)
same,outcome,[9],inactive
same,outcome,[10],inactive
CC(C)N(Cc1ccccc1)C(=O)C(C)(C)C,outcome,[2],inactive
same,outcome,[3],inactive
Cc1ccc(N)cc1,outcome,[1],inactive
same,outcome,[2],inactive
same,outcome,[3],inactive
CN(C)[C@@H]1C(=O)C(C(N)=O)=C(O)[C@@]2(O)C(=O)C3=C(O)c4c(O)cccc4[C@@](C)(O)[C@H]3C[C@@H]12,AC50,[11],117 µM (active)
same,outcome,[1],inactive
C=CCc1ccc2c(c1)OCO2,outcome,[1],inactive
same,outcome,[2],inactive
same,outcome,[3],inactive
CC(C)(C)C(O)(CCc1ccc(Cl)cc1)Cn1cncn1 (configuration not stated),AC50,[2],87 µM (active)
same,AC50,[3],58.9 µM (active)
Cc1ccc([N+](=O)[O-])cc1,outcome,[2],inactive
same,outcome,[3],inactive
O=C(N[C@H](c1ccccc1)[C@@H]1CN2CCC1CC2)c1c(Cl)ccc(C(F)(F)F)c1Cl,AC50,[2],62.8 µM (active)
same,AC50,[3],55.8 µM (active)
[O-][Cl+]O,outcome,[2],inactive
same,outcome,[3],inactive
Brc1ccc(Oc2ccccc2)cc1,outcome,[2],inactive
same,outcome,[3],inactive
c1ccc2c(c1)oc1ccccc12,outcome,[2],inactive
same,outcome,[3],inactive
CCCSC(=O)N(CCC)CCC,outcome,[2],inactive
same,outcome,[3],inactive
O=C(Oc1ccc(Br)cc1)N1CCN2CCC1CC2,AC50,[2],72.1 µM (active)
same,outcome,[3],inactive
c1ccc(C2CO2)cc1 (configuration not stated),outcome,[2],inactive
same,outcome,[3],inactive
O=C(O)C1C2CCC(O2)C1C(=O)O (configuration not stated),AC50,[3],35.4 µM (active)
CC(C)(OOC(C)(C)c1ccccc1)c1ccccc1,AC50,[2],17.2 µM (active)
same,AC50,[3],24.5 µM (active)
CC(C)COC(=O)c1ccccc1C(=O)OCC(C)C,AC50,[2],74.9 µM (active)
same,AC50,[3],74.8 µM (active)
N#CC(Br)Br,outcome,[3],inactive
CCOc1cccc(C2(N3CCN(c4ccccc4)CC3)CCC(C)CC2)c1 (configuration not stated),outcome,[2],inactive
same,outcome,[3],inactive
C1=Cc2cccc3cccc1c23,outcome,[3],inactive
Clc1ccccc1Cl,outcome,[3],inactive
CC(C)(C)OOC(C)(C)CCC(C)(C)OOC(C)(C)C,outcome,[3],inactive
CCNS(=O)(=O)C(F)(F)C(F)(F)C(F)(F)C(F)(F)C(F)(F)C(F)(F)C(F)(F)C(F)(F)F,outcome,[3],inactive
COc1cc(C=O)cc2c1[C@H](COC(N)=O)[C@]1(OC(C)=O)ON2C[C@H]2[C@@H]1N2C(C)=O,AC50,[2],0.0199 µM (active)
same,AC50,[3],0.00824 µM (active)
CS(=O)(=O)NC(=O)c1cc(Oc2ccc(C(F)(F)F)cc2Cl)ccc1[N+](=O)[O-],outcome,[3],inactive
CC(O)CCO (configuration not stated),outcome,[2],inactive
same,outcome,[3],inactive
C[N+](C)(C)CC1CO1 (configuration not stated),outcome,[2],inactive
same,outcome,[3],inactive
CNC(=O)Oc1cccc2c1OC(C)(C)C2,outcome,[2],inactive
same,outcome,[3],inactive
CC(C)(C)OOC(=O)c1ccccc1,outcome,[2],inactive
same,outcome,[3],inactive
CCCCCCCCn1sccc1=O,AC50,[2],18.5 µM (active)
same,AC50,[3],18.4 µM (active)
Nc1ccc([N+](=O)[O-])cc1,AC50,[2],16.1 µM (active)
same,AC50,[3],16.8 µM (active)
OCCOCCO,outcome,[3],inactive
ClC1=C(Cl)[C@]2(Cl)[C@H]3[C@H]([C@@H]4C=C[C@H]3C4)[C@@]1(Cl)C2(Cl)Cl,AC50,[2],18.1 µM (active)
same,AC50,[3],18.1 µM (active)
O=C(Nc1ccccc1)c1ccccc1I,outcome,[2],inactive
same,outcome,[3],inactive
Cn1cc(-c2ccccc2)c(=O)c(-c2cccc(C(F)(F)F)c2)c1,AC50,[2],50 µM (active)
same,AC50,[3],50 µM (active)
c1ccc(N=Nc2ccccc2)cc1,outcome,[3],inactive
ClC1=C(Cl)C2(Cl)C3C(Cl)C=CC3C1(Cl)C2(Cl)Cl (configuration not stated),AC50,[2],25 µM (active)
same,AC50,[3],22 µM (active)
O=[N+]([O-])c1ccc(Oc2ccc(Cl)cc2Cl)cc1,AC50,[2],84.9 µM (active)
same,AC50,[3],31.2 µM (active)
OCCCBr,outcome,[2],inactive
same,outcome,[3],inactive
CCCCCCCCCCCCCN1CC(C)OC(C)C1 (configuration not stated),outcome,[2],inactive
same,outcome,[3],inactive
O=C1CCCO1,outcome,[2],inactive
same,outcome,[3],inactive
CC(C)(O)c1cnn2c(-c3ccc(F)c(-c4c(F)cccc4C#N)c3)cnc2n1,outcome,[2],inactive
same,AC50,[3],51.1 µM (active)
[As]#[In],outcome,[2],inactive
same,outcome,[3],inactive
c1ccc2c(c1)-c1cccc3cccc-2c13,AC50,[3],8.92 µM (active)
CCCCCCCCOC(=O)c1ccc(C(=O)OCCCCCCCC)c(C(=O)OCCCCCCCC)c1,outcome,[2],inactive
same,outcome,[3],inactive
